Experiment in all cases: protein-binding microarray (PBM); PBM: ~300 nM protein, 6 mM HEPES pH 7.8, 80 mM KCl, 0.5 mM EDTA, 0.5 mM EGTA, 6% glycerol, 35 ng/ul poly-dIdC, 1% milk, 1 h, room temperature; Ap Aiptasia and Nv Nematostella (sea anemones) / Co Capsaspora / Aq Amphimedon (sponge) / Dm Drosophila / Hu human; RHD is the Rel homology domain; high values mean tight binding
Holding throughout (details): dsDNA, one strand shown

The target in assay [1] is T1, GST-Nv-NF-kB (Cys allele) (Nematostella vectensis, UniProt E5G601 2-411).
T1 sequence: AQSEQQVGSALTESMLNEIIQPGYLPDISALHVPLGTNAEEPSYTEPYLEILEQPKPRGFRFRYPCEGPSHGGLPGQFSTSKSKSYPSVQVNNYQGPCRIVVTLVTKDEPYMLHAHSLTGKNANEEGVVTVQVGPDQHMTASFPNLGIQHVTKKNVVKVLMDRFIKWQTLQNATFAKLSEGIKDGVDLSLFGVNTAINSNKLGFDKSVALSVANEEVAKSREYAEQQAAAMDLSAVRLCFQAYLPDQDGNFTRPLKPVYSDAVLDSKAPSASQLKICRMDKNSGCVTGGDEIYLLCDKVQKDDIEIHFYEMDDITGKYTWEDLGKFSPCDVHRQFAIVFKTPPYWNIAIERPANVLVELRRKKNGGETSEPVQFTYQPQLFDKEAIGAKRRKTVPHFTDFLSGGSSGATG

In assay [2] the target is T2, GST-Dm-Relish (Drosophila melanogaster, UniProt Q94527 99-473).
T2 sequence: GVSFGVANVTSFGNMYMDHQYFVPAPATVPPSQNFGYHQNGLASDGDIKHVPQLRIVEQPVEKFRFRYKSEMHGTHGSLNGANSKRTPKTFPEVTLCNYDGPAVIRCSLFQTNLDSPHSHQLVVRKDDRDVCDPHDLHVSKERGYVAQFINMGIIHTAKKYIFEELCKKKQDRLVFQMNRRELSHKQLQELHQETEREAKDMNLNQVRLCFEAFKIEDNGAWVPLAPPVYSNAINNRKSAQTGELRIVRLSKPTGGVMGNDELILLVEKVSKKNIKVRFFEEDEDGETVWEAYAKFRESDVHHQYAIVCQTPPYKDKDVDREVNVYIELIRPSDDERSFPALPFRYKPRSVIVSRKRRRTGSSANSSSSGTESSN

The target in assay [3] is T3, GST-Aq-NF-kB (Amphimedon queenslandica, UniProt A9Y5G7 2-389).
T3 sequence: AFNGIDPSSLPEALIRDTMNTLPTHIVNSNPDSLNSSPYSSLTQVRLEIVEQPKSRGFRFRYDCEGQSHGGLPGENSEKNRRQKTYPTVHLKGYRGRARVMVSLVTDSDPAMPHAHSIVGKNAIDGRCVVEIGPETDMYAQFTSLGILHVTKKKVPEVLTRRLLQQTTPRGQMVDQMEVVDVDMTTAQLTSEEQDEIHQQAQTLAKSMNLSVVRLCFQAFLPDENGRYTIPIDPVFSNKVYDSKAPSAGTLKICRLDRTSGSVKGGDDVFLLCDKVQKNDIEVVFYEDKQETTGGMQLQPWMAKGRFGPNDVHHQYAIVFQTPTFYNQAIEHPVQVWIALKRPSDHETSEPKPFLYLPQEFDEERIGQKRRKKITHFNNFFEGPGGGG

For assay [4], the target named is T4, GST-Nv-NF-kB (Ser allele) (Nematostella vectensis, UniProt A7UNT2 2-411).
T4 sequence: T1 sequence with Q21R, C66S, S207N, E215Q, V217A, E225K, A268E, D399E

For assay [5], the target named is T5, GST-Co-NF-kB (Capsaspora owczarzaki, UniProt F1ARL5 200-546).
T5 sequence: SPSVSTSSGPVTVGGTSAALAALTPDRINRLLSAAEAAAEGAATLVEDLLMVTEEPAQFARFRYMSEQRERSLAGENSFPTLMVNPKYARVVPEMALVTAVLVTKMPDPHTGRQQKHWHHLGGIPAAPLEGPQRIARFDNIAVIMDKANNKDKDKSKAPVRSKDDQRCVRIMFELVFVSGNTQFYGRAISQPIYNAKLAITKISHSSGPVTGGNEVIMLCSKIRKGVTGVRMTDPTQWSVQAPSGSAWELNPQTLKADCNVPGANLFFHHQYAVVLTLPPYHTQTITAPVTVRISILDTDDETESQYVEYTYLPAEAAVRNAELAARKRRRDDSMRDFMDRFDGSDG

Residue numbers refer to the chain shown, from its start.

With “CCGATTAACATCAGGAATGTACCTGATGTTAATCGGGTCTTGATTCGCTTGACGCTGCTG”, the binding signal in assay [1] stood at 1.98 z-score; in assay [2], 4.93 z-score; in assay [3], 3.14 z-score.

In the case of “CCGATTAACATCAATTGGGAAATTGATGTTAATCGGGTCTTGATTCGCTTGACGCTGCTG”, the binding signal worked out at 3.36 z-score in assay [1]; 3.48 z-score in assay [4]; 1.8 z-score in assay [5]; 1.48 z-score in assay [2]; 1.63 z-score in assay [3].

Turning to “CCGATTAACATCAGGAATTTACCTGATGTTAATCGGGTCTTGATTCGCTTGACGCTGCTG”, the binding signal in assay [1] amounted to 3.18 z-score; in assay [2], 4.54 z-score; in assay [3], 4.81 z-score.

On to “CCGATTAACATCAAGGTATTTCCTGATGTTAATCGGGTCTTGATTCGCTTGACGCTGCTG”, for which the binding signal in assay [1] came to 1.66 z-score; in assay [4], 1.29 z-score; in assay [2], 3.08 z-score; in assay [3], 3.84 z-score.

Consider “CCGATTAACATCAGACATGGGAATGATGTTAATCGGGTCTTGATTCGCTTGACGCTGCTG”, for which the binding signal amounted to 1.46 z-score in assay [1], 2.4 z-score in assay [5] and 1.94 z-score in assay [3].

As for “CCGATTAACATCAGAAATTACCATGATGTTAATCGGGTCTTGATTCGCTTGACGCTGCTG”, the values for the binding signal in assay [1], in assay [2] and in assay [3] were 1.45 z-score, 2.33 z-score and 1.16 z-score, respectively.

As for “CCGATTAACATCAATGGGTTTCCTGATGTTAATCGGGTCTTGATTCGCTTGACGCTGCTG”, the binding signal in assay [2] was 2.98 z-score; in assay [3], 1.07 z-score.

With “CCGATTAACATCAAGTACTTTCCTGATGTTAATCGGGTCTTGATTCGCTTGACGCTGCTG”, the binding signal in assay [2] came to 5.26 z-score; in assay [3], 1.81 z-score.

With “CCGATTAACATCAAAGAAATTCCTGATGTTAATCGGGTCTTGATTCGCTTGACGCTGCTG”, the binding signal in assay [2] was 1.96 z-score; in assay [3], 1.44 z-score.

On to “CCGATTAACATCACGGGCATCCCTGATGTTAATCGGGTCTTGATTCGCTTGACGCTGCTG”, for which the binding signal in assay [2] came out at 5.06 z-score; in assay [3], 3.09 z-score.

Turning to “CCGATTAACATCACGTAATTTCCTGATGTTAATCGGGTCTTGATTCGCTTGACGCTGCTG”, the binding signal came to 1.85 z-score in assay [2] and 1.14 z-score in assay [3].

For the sequence “CCGATTAACATCAGAAAATTCCATGATGTTAATCGGGTCTTGATTCGCTTGACGCTGCTG”, the binding signal in assay [2] is 1.53 z-score; in assay [3], 1.51 z-score.

For the sequence “CCGATTAACATCACCGGATTTCCTGATGTTAATCGGGTCTTGATTCGCTTGACGCTGCTG”, the binding signal in assay [2] was 1.86 z-score; in assay [3], 1.54 z-score.

With “CCGATTAACATCAAAAAATCTCCTGATGTTAATCGGGTCTTGATTCGCTTGACGCTGCTG”, the values for the binding signal in assay [2] and in assay [3] were 1.02 z-score and 1.21 z-score, respectively.

With “CCGATTAACATCAAAAAATTCCGTGATGTTAATCGGGTCTTGATTCGCTTGACGCTGCTG”, the figures for the binding signal in assay [5], in assay [2] and in assay [3] were 1.34 z-score, 2.44 z-score and 2.61 z-score, respectively.

Consider “CCGATTAACATCAGGAAAATTTATGATGTTAATCGGGTCTTGATTCGCTTGACGCTGCTG”, for which the binding signal stood at 1.44 z-score in assay [2] and 1.26 z-score in assay [3].

With “CCGATTAACATCAAAGGAATTCCTGATGTTAATCGGGTCTTGATTCGCTTGACGCTGCTG”, the binding signal in assay [2] came to 3.78 z-score; in assay [3], 2.38 z-score.

As for “CCGATTAACATCAACGGAATTCCTGATGTTAATCGGGTCTTGATTCGCTTGACGCTGCTG”, the binding signal in assay [2] was found to be 2.11 z-score; in assay [3], 1.66 z-score.

As for “CCGATTAACATCAGGACTTTACATGATGTTAATCGGGTCTTGATTCGCTTGACGCTGCTG”, the binding signal in assay [2] is 6.1 z-score; in assay [3], 1.25 z-score.

With “CCGATTAACATCAGGAATCTCCATGATGTTAATCGGGTCTTGATTCGCTTGACGCTGCTG”, the values for the binding signal in assay [2] and in assay [3] were 1.01 z-score and 1.6 z-score, respectively.

Regarding “CCGATTAACATCAGGAAAAACCATGATGTTAATCGGGTCTTGATTCGCTTGACGCTGCTG”, the values for the binding signal in assay [2] and in assay [3] were 2.39 z-score and 2.94 z-score, respectively.

Turning to “CCGATTAACATCAAGTAATTTCCTGATGTTAATCGGGTCTTGATTCGCTTGACGCTGCTG”, the binding signal is 2.36 z-score in assay [2] and 1.18 z-score in assay [3].

Take “CCGATTAACATCACCGGAAATCCTGATGTTAATCGGGTCTTGATTCGCTTGACGCTGCTG”: the binding signal in assay [2] worked out at 2.06 z-score; in assay [3] it was 2.27 z-score.

As for “CCGATTAACATCACGGAATTCCATGATGTTAATCGGGTCTTGATTCGCTTGACGCTGCTG”, the binding signal was 1.4 z-score in assay [2] and 1.3 z-score in assay [3].

Turning to “CCGATTAACATCAGGAAAATCCATGATGTTAATCGGGTCTTGATTCGCTTGACGCTGCTG”, the binding signal in assay [2] was 1.26 z-score; in assay [3], 2.69 z-score.

Take “CCGATTAACATCAAAAAAACTCCTGATGTTAATCGGGTCTTGATTCGCTTGACGCTGCTG”: the binding signal is 3.63 z-score in assay [2] and 1.83 z-score in assay [3].

For “CCGATTAACATCAGGTAAGTCCATGATGTTAATCGGGTCTTGATTCGCTTGACGCTGCTG”, the binding signal in assay [2] came out at 1.83 z-score; in assay [3], 2.33 z-score.

Turning to “CCGATTAACATCAGGAATTTCTATGATGTTAATCGGGTCTTGATTCGCTTGACGCTGCTG”, the binding signal in assay [2] was determined as 1.28 z-score; in assay [3] it was 1.23 z-score.

Consider “CCGATTAACATCAGGAAATTACATGATGTTAATCGGGTCTTGATTCGCTTGACGCTGCTG”, for which the binding signal in assay [2] worked out at 5.09 z-score; in assay [3] it was 1.17 z-score.

As to “CCGATTAACATCACGGAAATTTCTGATGTTAATCGGGTCTTGATTCGCTTGACGCTGCTG”, the results for the binding signal in assay [5], in assay [2] and in assay [3] were 1.12 z-score, 1.36 z-score and 2.5 z-score, respectively.

For “CCGATTAACATCACGGAAAGTCCTGATGTTAATCGGGTCTTGATTCGCTTGACGCTGCTG”, the binding signal is 3.12 z-score in assay [2] and 5.28 z-score in assay [3].

“CCGATTAACATCAAAAATTCCGCTGATGTTAATCGGGTCTTGATTCGCTTGACGCTGCTG”: the binding signal in assay [2] was 1.22 z-score; in assay [3], 1.89 z-score.

Turning to “CCGATTAACATCAAAATTTTCCTTGATGTTAATCGGGTCTTGATTCGCTTGACGCTGCTG”, the binding signal in assay [2] was 2.92 z-score; in assay [3], 1.12 z-score.

The record behind these values is article PMC5700166.
